High-throughput results: PubChem BioAssay, several laboratories
Only some compounds are listed: those with a hit (about 2.3% of all), similar ones and a draw of the others.
Gli-Sufu antag – Gli-Sufu pathway antagonism; actives 0.74% (n = 340,000); Sufu-KO-LIGHT fibroblasts, Gli luciferase reporter luminescence; AID 588413; inhibition, % at 5 µM;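 active = inhibition above about 55%, limit read from the data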
TAG inh – reduces triacylglycerol accumulation in H9c2 cells; Nile Red lipid (TAG) fluorescence; cells loaded with 200 µM oleic acid; inhibition, % at 12.5 µM; actives 0.66% (n = 230,000);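 active = pattern-corrected inhibition of lipid staining of at least 50% with the nuclear-stain viability signal not falling by more than 50%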
Jurkat NFkB inh – lowers PMA/ionomycin-induced NF-kB signal in Jurkat cells | PMA/ionomycin-induced NF-kB luciferase reporter, luminescence | inhibition, % at 4 µM | actives 0.53% (n = 330,000) | AID 435003; in the data active = inhibition above about 50%
Shn3 3UTR inh – reduces Shn3 3'UTR luciferase signal in osteoblasts; AID 588674; Clone20 osteoblast Shn3 3'UTR firefly luciferase, 24 h; inhibition, % at 12.5 µM; actives 0.52% (n = 360,000);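 active = mean inhibition of at least 75% with every replicate also reaching 75%; inconclusive = mean inhibition at least 75% but some replicate below; inactive = mean inhibition below 75%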
697 NFkB inh – inhibitors of the PMA/ionomycin-induced NF-kB reporter in 697 B cells. 697 B-cell NF-kB luciferase reporter, 16 h. inhibition, % at 4 µM. actives 0.33% (n = 330,000). AID 435022; in the data active = inhibition above about 35%
aSyn UTR inh – MLPCN primary screen, SNCA 5' untranslated region. alpha-synuclein 5'UTR reporter, inhibitor activity. inhibition, % (tested at 7.5 µM). actives 0.82% (n = 300,000). AID 1813; in the data active = inhibition above about 60%; inconclusive = no clear call, values can overlap the other calls;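 note: H4 neuroglioblastoma cells stably carrying SNCA 5'UTR luciferase fusion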
Gli antag conf – confirmation of Gli-SUFU pathway antagonists; shares compounds with Gli-Sufu antag; inhibition, % at 5 µM; actives 40% (n = 2,500); Sufu-KO-LIGHT cells, Gli luciferase reporter, luminescence;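 active = mean inhibition at 5 µM reaching about 45%, limit read from the data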
Gli cytotox – cytotoxic in Gli-SUFU antagonist counter-screen; AID 651994; actives 32% (n = 2,500); cytotoxicity, % at 5 µM; shares compounds with Gli-Sufu antag; Sufu-KO-LIGHT cells cytotoxicity, ATP luminescence;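 active = mean cytotoxicity at 5 µM above about 25%, limit read from the data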;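 note: cells exposed to compound overnight for roughly 16 to 18 hours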
Wnt3a counter – counter-screen for Gli-SUFU antagonists: Wnt3a reporter inhibition. actives 20% (n = 2,500). shares compounds with Gli-Sufu antag. AID 651995. Wnt-LIGHT cells, Wnt3a-driven luciferase reporter, luminescence. inhibition, % at 6.25 µM;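 active = mean inhibition above about 25%, limit read from the data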
Large screens that a line does not name were inactive (follow-up assays come after a bar, where shown).

O=C(c1cc(-c2ccccc2)nc2ccccc12)N1CCN(c2ccccn2)CC1	none
C/C(=N\OCc1ccc(C#N)cc1)c1ccccc1	none
Cc1cc(C)c(NC(=O)CNC(=O)COC(=O)C2=COCCO2)c(C)c1	none | Gli antag conf inactive | Gli cytotox inactive | Wnt3a counter inactive
Cc1ccccc1NC1=C/C(=N\S(=O)(=O)c2ccc(C(=O)O)cc2)c2ccccc2C1=O	none (no result: TAG inh)
O=C(NC1CCCC1)C(c1ccncc1)N(Cc1ccccc1)C(=O)Cc1cccs1 (stereo not drawn)	none (no result: TAG inh)
CCc1ccccc1N(CC(=O)NC1CCCCC1)C(=O)CCC(=O)Nc1ccccn1	none (no result: TAG inh)
Cc1ccc(N=c2c([N+](=O)[O-])nn(-c3ccc4c(c3)OCCO4)n2O)cc1F	Gli-Sufu antag 61.0 | Gli antag conf 64.7 | Gli cytotox inactive | Wnt3a counter 69.8
O=C(NCCc1ccccc1)C1CCC(CNS(=O)(=O)c2ccccc2)CC1 (stereo not drawn)	none (no result: TAG inh) | Gli antag conf inactive | Gli cytotox inactive | Wnt3a counter inactive
CCc1nn(-c2ccccc2)c2c1-c1cc(OC)c(OC)cc1C1(N2)C(=O)Nc2ccccc21 (stereo not drawn)	none
O=[N+]([O-])c1nn(-c2ccc3c(c2)OCCO3)n(O)c1=Nc1ccc(Cl)cc1	Gli-Sufu antag 57.2 (no result: TAG inh) | Gli antag conf 59.5 | Gli cytotox inactive | Wnt3a counter 43.7
O=C(c1ccc(Cl)cc1)c1ccc(OCC(=O)N2CCOCC2)cc1	Gli-Sufu antag 68.9 | Gli antag conf inactive | Gli cytotox inactive | Wnt3a counter inactive
N#Cc1ccc(OCC(=O)OCC(=O)Nc2sccc2C(N)=O)cc1	none (no result: aSyn UTR inh) | Gli antag conf inactive | Gli cytotox 30 | Wnt3a counter inactive
Cc1ccccc1N1C(=O)c2cccc([N+](=O)[O-])c2C1=O	Gli-Sufu antag 65 (no result: Jurkat NFkB inh, 697 NFkB inh, aSyn UTR inh) | Gli antag conf inactive | Gli cytotox inactive | Wnt3a counter inactive
Cc1cc(=O)oc(C)c1C(=O)N1CCCc2ccccc21	none
COc1ccc(-n2c(C)cc(C(=O)CN3C(=O)c4ccccc4C3=O)c2C)cc1	Gli-Sufu antag 96.4 (no result: TAG inh) | Gli antag conf inactive | Gli cytotox inactive | Wnt3a counter inactive
CC1CC1C(=O)Nc1nc(-c2cccs2)c(-c2cccs2)s1 (stereo not drawn)	none (no result: TAG inh)
CCOC(=O)CN1C(=O)/C(=C/c2ccccc2Br)Oc2ccccc21	Gli-Sufu antag 57.2 (no result: TAG inh) | Gli antag conf inactive | Gli cytotox inactive | Wnt3a counter inactive
Cc1c(CCOC(=O)C23CC4CC(CC(C)(C4)C2)C3)sc[n+]1Cc1ccccc1	none | Gli antag conf 56.5 | Gli cytotox inactive | Wnt3a counter inactive
O=C(COC(=O)Cc1cccs1)Nc1ccccc1Cl	none
COc1ccc(CC(=O)NNC(=O)CCC(=O)Nc2cc(C)ccc2C)cc1	Gli-Sufu antag 82.3 | Gli antag conf inactive | Gli cytotox inactive | Wnt3a counter inactive
Cc1[nH]c2ccccc2c1C(=O)/C=C/c1ccccc1Cl	none (no result: TAG inh)
COCCOC(=O)c1c(C)oc2ccc(O)c(CN3CCC(C)CC3)c12	none (no result: TAG inh)
COc1cccc(C(=O)/C=C/Nc2ccc(NC(C)=O)cc2)c1	none (no result: TAG inh)
CCCOc1ccc(C(F)(F)F)cc1NS(=O)(=O)c1ccc(Cl)nc1	none (no result: aSyn UTR inh)
Cc1ccc(-n2ncc(C(=O)Nc3cc(Cl)ccc3Cl)c2C2CCNCC2)cc1	none (no result: Gli-Sufu antag)
NC1=NC[C@H](Cc2ccc(O)cc2)N1CCc1cc(C(F)(F)F)cc(C(F)(F)F)c1	none
COc1cc(NC(=O)C2CC(c3c(F)cccc3Cl)=NO2)c(OC)cc1Cl (stereo not drawn)	none
c1ccc(C[C@H]2CN=C(Nc3ccccc3)N2CCC2CCCC2)cc1	none (no result: aSyn UTR inh)
C=CCNC1=C(Cl)C(=O)c2ccccc2C1=O	Gli-Sufu antag 55.7 (no result: TAG inh) | Gli antag conf inactive | Gli cytotox inactive | Wnt3a counter 78.7
Cc1cc(=O)oc2cc(OCCCC[n+]3ccccc3)ccc12	none
CCOc1ccc(OCC)c(NC(=O)CN(C)S(=O)(=O)c2cnc[nH]2)c1	none
Cc1ccccc1NC(=O)c1cccc(C(=O)Nc2ccccc2C)n1	none (no result: TAG inh)
Cc1nnsc1C(=O)NC1CCCc2c1cnn2-c1ccc(C(C)(C)C)cc1 (stereo not drawn)	Gli-Sufu antag 62 | Gli antag conf 59 | Gli cytotox 53 | Wnt3a counter inactive
O=C(N/N=C/c1ccncc1)C12CC3CC(CC(C3)C1)C2	Gli-Sufu antag 58 | Gli antag conf inactive | Gli cytotox inactive | Wnt3a counter inactive
N#CCCN(Cc1ccccc1)C(=O)c1nccnc1C(=O)O	none (no result: TAG inh)
COc1ccc(-n2c(-c3ccc(Br)cc3)c[n+]3c2SC(C)C3)cc1 (stereo not drawn)	Gli-Sufu antag 75.8 | Gli antag conf 84.8 | Gli cytotox 41.9 | Wnt3a counter inactive
COc1ccc(OC)c(C(=O)NC(CC(N)=O)c2ccc(NCCN3CCOCC3)c([N+](=O)[O-])c2)c1 (stereo not drawn)	Gli-Sufu antag 94 | Gli antag conf inactive | Gli cytotox inactive | Wnt3a counter inactive
CC(C)NC(=O)C1CCN(C(=O)c2cc3sccc3n2Cc2ccc(F)cc2)CC1	Gli-Sufu antag 61, Shn3 3UTR inh inconclusive (no result: TAG inh) | Gli antag conf inactive | Gli cytotox inactive | Wnt3a counter inactive
C=CCOC(=O)C1=C(C)NC(SC)=C(C#N)C1c1ccc(OCC)cc1 (stereo not drawn)	none
CC(C)(C)c1ccc(-n2ncc3c2CCCC3NC(=O)c2ccncc2)cc1 (stereo not drawn)	none | Gli antag conf inactive | Gli cytotox inactive | Wnt3a counter inactive
CC(=O)N1c2ccc(S(=O)(=O)N3CCC(C(=O)N4CCN(c5ccc(Cl)cc5)CC4)CC3)cc2CC1C (stereo not drawn)	Gli-Sufu antag 75.7 (no result: TAG inh) | Gli antag conf 73.8 | Gli cytotox 35.1 | Wnt3a counter inactive
